Records with an inconclusive call do not appear. Entries that show only a call come without a potency. Values without a mark were called inactive. Active and inactive are the calls of the source. Calls follow the shape of the dose curve; as a rule, active = well fitted inhibition curve with a large enough effect in the signal ratio in the repeat runs (not every such curve was filed as active); inconclusive = weak or mixed curves; inactive = flat fitted curve, though single readings scatter; the % refers to the signal ratio.
Potency is read from the fitted curve at half-maximal effect.

Sequence of Progesterone receptor (Homo sapiens) (P06401 whole entry, looked up): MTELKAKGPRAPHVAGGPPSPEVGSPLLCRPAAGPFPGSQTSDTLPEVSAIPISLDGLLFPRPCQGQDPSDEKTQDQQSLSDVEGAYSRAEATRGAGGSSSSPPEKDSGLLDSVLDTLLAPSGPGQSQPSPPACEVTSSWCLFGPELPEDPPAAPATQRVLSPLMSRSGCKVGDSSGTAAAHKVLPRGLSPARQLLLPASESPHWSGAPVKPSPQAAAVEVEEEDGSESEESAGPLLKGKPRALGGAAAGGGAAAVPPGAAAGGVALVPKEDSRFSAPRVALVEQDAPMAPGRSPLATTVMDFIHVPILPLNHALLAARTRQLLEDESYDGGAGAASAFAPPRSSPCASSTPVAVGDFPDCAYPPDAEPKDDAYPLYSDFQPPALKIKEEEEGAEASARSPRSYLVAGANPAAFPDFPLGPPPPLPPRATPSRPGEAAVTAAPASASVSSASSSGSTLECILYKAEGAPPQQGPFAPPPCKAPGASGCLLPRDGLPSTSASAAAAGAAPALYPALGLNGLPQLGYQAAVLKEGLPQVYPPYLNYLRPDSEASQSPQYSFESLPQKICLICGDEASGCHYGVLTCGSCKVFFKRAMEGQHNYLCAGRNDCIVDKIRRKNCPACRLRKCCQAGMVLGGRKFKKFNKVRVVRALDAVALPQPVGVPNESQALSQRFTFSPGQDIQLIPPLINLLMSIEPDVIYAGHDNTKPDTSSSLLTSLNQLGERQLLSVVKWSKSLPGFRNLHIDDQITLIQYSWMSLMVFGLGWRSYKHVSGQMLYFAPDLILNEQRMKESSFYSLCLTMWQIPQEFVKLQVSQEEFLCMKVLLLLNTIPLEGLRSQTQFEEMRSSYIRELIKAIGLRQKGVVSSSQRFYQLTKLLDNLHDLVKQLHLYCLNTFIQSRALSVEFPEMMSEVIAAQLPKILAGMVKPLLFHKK

This test concerns the target Progesterone receptor (Homo sapiens) (UniProt P06401). Put plainly: qHTS assay to identify small molecule antagonists of the progesterone receptor (PR) signaling pathway (AID 1346795). Conditions: PR-UAS-bla HEK293T, beta-lactamase FRET ratio, 16 h; series mostly up to 92.4 µM. An excerpt: National Center for Advancing Translational Sciences [NCATS]
NIH Chemical Genomics Center [NCGC]
U.S. Environmental Protection Agency [EPA]
National Institutes of Environmental Health Sciences [NIEHS]
National Toxicology Program [NTP]
U.S. Food and Drug Administration [FDA]
Progesterone receptor (PR), a nuclear hormone receptor, plays an important role in development, metabolic homeostasis and reproduction. […] Endocrine disrupting chemicals (EDCs) and their interactions with steroid hormone receptors like PR causes disruption of normal endocrine function. To identify the compounds that inhibit PR signaling, a PR-UAS-bla GripTite cell line i.e. PR-UAS-bla HEK293T (Invitrogen, Carlsbad, CA, USA) containing a beta-lactamase reporter gene under the control of an Upstream Activator Sequence (UAS) was used to screen Tox21 10K compound library.
Tox21 Assay Protocol Summary:
PR-UAS-bla HEK293T cells were dispensed at 3,000 cells/4 uL of assay medium containing 2% charcoal stripped FBS per well into black wall/clear-bottom 1536-well plates using a Multidrop Combi (ThermoFisher Scientific, Waltham, MA) dispenser. After the assay plates were incubated at a 37C and 5% CO2 for 6 hr, 23 nL of compounds dissolved in DMSO, positive controls or DMSO only was transferred to the assay plate by a Pintool station (Kalypsys, San Diego, CA), followed by addition of 1 uL (1nM as final concentration) of Promegestone (R5020) in assay medium using a BioRAPTR FRD (Flying Reagent Dispenser, Aurora Discovery, San Diego, CA). The plates were incubated at 37C and 5% CO2 for 16 hr. Then 1 uL of LiveBLAzer B/G FRET substrate was added using a FRD. After the plates were incubated at room temperature for 2 hours, fluorescence intensity was measured by an Envision plate reader (PerkinElmer, Shelton, CT).
On the technique in general: In qHTS, concentration-response curves come from the screen itself.
Take `C=Cc1ccc(C(C)(C)C)cc1`: the Potency result was “inactive”.
Take `CC1c2ccccc2CN1NC(=O)c1ccc(Cl)c(S(N)(=O)=O)c1` (stereo not given): the Potency entry was “inactive”.
Regarding `Cc1ccc(C(C)NC(=O)[C@@H](NC(=O)OC(C)C)C(C)C)cc1` (stereo not given in full), the Potency entry is “inactive”.
`CC(C)OC(=O)CCC(=O)OC(C)C`: the Potency result is “inactive”.
Take `C/C=C(\C)C(C)=O`: the Potency result was “inactive”.
For `COC(=O)CCCCC(=O)O`, the Potency entry is “inactive”.
Consider `CCOc1ccccc1OCC1CNCCO1` (stereo not given), for which the Potency result is “inactive”.
Turning to `Cc1cc(-c2ccccc2)nnc1NCCN1CCOCC1`, the Potency result was “inactive”.
As to `CC(=O)C1C(=O)C=C(C)OC1=O` (stereo not given), the Potency result was “inactive”.
For `COc1c2occc2c(OC)c2c(=O)cc(C)oc12`, the Potency entry is “inactive”.
For `O=C(O)c1cc2ccccc2nc1C(=O)O`, the Potency result was “inactive”.
Turning to `O=S(=O)(O)c1ccc2c(N=Nc3ccc(S(=O)(=O)O)c4ccccc34)c(O)c(S(=O)(=O)O)cc2c1`, the activity change, negative = inhibition is -1.68% [at 8.39 µM].
Turning to `CCC/C=C(\C=O)CC`, the Potency entry is “inactive”.
Consider `C=CCOC(=O)CCCCCC`, for which the Potency result is “inactive”.
With `CCO`, the Potency result was “inactive”.
In the case of `O=C1OCCO1`, the Potency entry is “inactive”.
Still for that read-out and setting: under `CC(O)COC(C)(C)C` (stereo not given) stands “inactive”; under `O=NN(CCCl)C(=O)NC1CCCCC1`, “inactive”; under `CCCCCCCCCOC(=O)CCCCC(=O)OCCCCCCC`, “inactive”.
As to `COC(=O)c1cccc(Cl)c1`, the Potency entry is “inactive”.
For the compound `OC[C@H]1O[C@@H](O[C@@H]2[C@@H](CO)O[C@](O)(CO)[C@H]2O)[C@H](O)[C@@H](O)[C@H]1O`, the Potency entry was “inactive”.
Still for that read-out and setting: under `CO[C@@]1(NC(=O)Cc2cccs2)C(=O)N2C(C(=O)O)=C(COC(N)=O)CS[C@@H]21` stands “inactive”; under `NCc1ccc(S(N)(=O)=O)cc1`, “inactive”.
Turning to `O=C(O)CSCC(=O)NC1CCSC1=O` (stereo not given), the Potency result was “inactive”.
For `CC(=O)O[Si](C)(OC(C)=O)OC(C)=O`, the Potency entry is “inactive”.
`OC1(c2ccc(Cl)cc2)CCNCC1`: the Potency result was “inactive”.
For `C=C(C)[C@@H]1CC=C(C)C(=O)C1`, the Potency entry is “inactive”.
The same measure, in the same setting: under `O=C(O)[C@H](O)c1ccccc1` stands “inactive”; under `Cc1c(NC(=O)c2cccnc2)c(=O)n(-c2ccccc2)n1C`, “inactive”.
Take `CC(C)CCOC(=O)c1ccccc1`: the Potency result is “inactive”.
On the same count and under the same terms, then `N#Cc1cscn1`, with “inactive”; and `CC1=C(C(=O)O)N2C(=O)[C@@H](NC(=O)[C@H](N)c3ccccc3)[C@H]2SC1`, with “inactive”; and `CC(C)C1OCCN1CCOC(=O)NCCCCCCNC(=O)OCCN1CCOC1C(C)C` (stereo not given), with “inactive”.
In the case of `CC(C)[C@H]1CC[C@H](C)C[C@@H]1O`, the Potency entry is “inactive”.
Regarding `CO/N=C(/C(=O)N[C@@H]1C(=O)N2C(C(=O)[O-])=C(C[n+]3ccn4ncccc43)CS[C@H]12)c1nsc(N)n1`, the Potency result was “inactive”.
For `O=C1c2ccccc2C(=O)c2cc(Cl)ccc21`, the activity change, negative = inhibition is 1.29% [at 8.39 µM].
With `CC1(C)O[C@H]2CC(=O)OC[C@]23[C@H]2CC[C@@]4(C)[C@H](c5ccoc5)OC(=O)[C@H]5O[C@]54[C@]2(C)C(=O)C[C@@H]13`, the Potency result was “inactive”.
Regarding `CCC(=O)Oc1ccc2c(c1)CC[C@@H]1[C@@H]2CC[C@@]2(C)[C@H]1C[C@@H](OC(=O)CC)[C@@H]2OC(=O)CC`, the Potency was 1.88 µM (active).
As for `O=C[O][Al]([O]C=O)[O]C=O`, the Potency entry is “inactive”.
As to `Cc1c(Cl)cccc1Cl`, the Potency entry was “inactive”.

For the origin of these results see PubChem BioAssay (Tox21).
